Test results reported in PubChem BioAssay AID1159580 (chemical genetic matrix, 2015).
Out of some 5,500 compounds screened, about 2,000 (36%) were called active. Not shown: some 18% with an inconclusive outcome. Cut-off read from the data, not from the text of the source: active = normalized growth mostly below about 0.91 (no sharp cut-off); inconclusive = no clear call, values can overlap the other calls; inactive = mostly above about 0.92. Some of the results follow.

Assay: chemical genetic growth profiling, strain panel (AID 1159580);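 note: tested at 20 µM; growth read once vehicle control cultures reached saturation at 30 °C; 1 = growth at the plate median or of vehicle wells; lower values mean less growth of the strain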
Conditions: S. cerevisiae deletion strains, growth OD
[1] = locus YDL101C, strain DUN1, stronger effect = lower value
[2] = locus YHR030C, strain SLT2, stronger effect = lower value

Measured: normalized growth

CCCN(CCC)C(=S)NC(=O)c1cccc([N+](=O)[O-])c1
inactive: locus YAR019C, strain CDC15, stronger effect = lower value 0.973 | locus YBL105C, strain PKC1, stronger effect = lower value 0.956 | locus YBR135W, strain CKS1, stronger effect = lower value 0.977 | locus YBR136W, strain MEC1, stronger effect = lower value 0.966 | locus YBR160W, strain CDC28, stronger effect = lower value 0.965 | locus YDL017W, strain CDC7, stronger effect = lower value 0.969 | locus YDL028C, strain MPS1, stronger effect = lower value 0.976 | [1] 0.968 | locus YDL108W, strain KIN28, stronger effect = lower value 0.965 | locus YDL132W, strain cdc53, stronger effect = lower value 0.973 | locus YDL214C, strain PRR2, stronger effect = lower value 0.967 | locus YDR052C, strain DBF4, stronger effect = lower value 0.978 | locus YDR054C, strain cdc34, stronger effect = lower value 0.96 | locus YDR226W, strain ADK1, stronger effect = lower value 0.968 | locus YDR477W, strain SNF1, stronger effect = lower value 0.958 | locus YER123W, strain YCK3, stronger effect = lower value 0.907 | locus YER133W, strain GLC7, stronger effect = lower value 0.965 | locus YFL009W, strain cdc4, stronger effect = lower value 0.961 | locus YFL029C, strain CAK1, stronger effect = lower value 0.962 | locus YFR003C, strain YPI1, stronger effect = lower value 0.977 | locus YFR019W, strain FAB1, stronger effect = lower value 0.958 | locus YFR028C, strain CDC14, stronger effect = lower value 0.963 | locus YGR040W, strain KSS1, stronger effect = lower value 0.924 | locus YGR052W, strain FMP48, stronger effect = lower value 1.02 | locus YGR092W, strain DBF2, stronger effect = lower value 0.915 | [2] 0.94 | locus YHR079C, strain IRE1, stronger effect = lower value 0.978 | locus YHR082C, strain KSP1, stronger effect = lower value 1.02 | locus YHR205W, strain SCH9, stronger effect = lower value 0.976 | locus YIL147C, strain SLN1, stronger effect = lower value 0.97 | locus YJL095W, strain BCK1, stronger effect = lower value 0.982 | locus YJL128C, strain PBS2, stronger effect = lower value 0.952 | locus YJL157C, strain FAR1, stronger effect = lower value 0.928 | locus YJR016C, strain ILV3, stronger effect = lower value 0.968 | locus YJR066W, strain TOR1 (second series), stronger effect = lower value 0.898 | locus YJR066W, strain TOR1, stronger effect = lower value 0.992 | locus YKL048C, strain ELM1, stronger effect = lower value 0.954 | locus YKL067W, strain YNK1, stronger effect = lower value 0.96 | locus YKL101W, strain HSL1, stronger effect = lower value 0.958 | locus YKL193C, strain SDS22, stronger effect = lower value 0.968 | locus YKL203C, strain TOR2, stronger effect = lower value 0.995 | locus YLR113W, strain HOG1, stronger effect = lower value 0.932 | locus YLR133W, strain CKI1, stronger effect = lower value 0.946 | locus YLR403W, strain SFP1, stronger effect = lower value 0.907 | locus YML070W, strain DAK1, stronger effect = lower value 0.942 | locus YMR001C, strain CDC5, stronger effect = lower value 0.973 | locus YMR205C, strain PFK2 (second series), stronger effect = lower value 0.956 | locus YMR277W, strain FCP1, stronger effect = lower value 0.973 | locus YNL006W, strain LST8, stronger effect = lower value 0.977 | locus YNL020C, strain ARK1, stronger effect = lower value 0.946 | locus YNL161W, strain CBK1, stronger effect = lower value 0.959 | locus YNL183C, strain NPR1, stronger effect = lower value 0.977 | locus YNL207W, strain RIO2, stronger effect = lower value 0.971 | locus YNL222W, strain SSU72, stronger effect = lower value 0.965 | locus YNL307C, strain MCK1 (second series), stronger effect = lower value 0.94 | locus YOL078W, strain AVO1, stronger effect = lower value 0.965 | locus YOL136C, strain PFK27, stronger effect = lower value 0.929 | locus YOR061W, strain CKA2, stronger effect = lower value 0.943 | locus YOR119C, strain RIO1, stronger effect = lower value 0.996 | locus YOR231W, strain MKK1, stronger effect = lower value 0.939 | locus YOR329C, strain SCD5, stronger effect = lower value 0.963 | locus YPL031C, strain PHO85, stronger effect = lower value 0.955 | locus YPL153C, strain RAD53, stronger effect = lower value 0.925 | locus YPL204W, strain HRR25, stronger effect = lower value 0.915 | locus YPL209C, strain IPL1, stronger effect = lower value 0.961 | locus YPL256C, strain CLN2, stronger effect = lower value 0.941 | locus YPR025C, strain CCL1, stronger effect = lower value 0.973 | locus YPR106W, strain ISR1, stronger effect = lower value 0.961 | locus YPR111W, strain DBF20, stronger effect = lower value 0.964 | strain NNK1, stronger effect = lower value 0.974 | strain TSCII, stronger effect = lower value 0.962

COc1ccc(-n2c(=S)[nH]c(=O)c3cccnc32)cc1
inactive: locus YAL013W, strain DEP1, stronger effect = lower value 1 | locus YBR229C, strain ROT2, stronger effect = lower value 1.01 | [1] 1.04 | locus YDL134C, strain PPH21, stronger effect = lower value 0.996 | locus YDR150W, strain NUM1, stronger effect = lower value 0.985 | locus YEL061C, strain CIN8, stronger effect = lower value 1 | locus YGR078C, strain PAC10, stronger effect = lower value 1.04 | locus YGR229C, strain SMI1, stronger effect = lower value 0.993 | [2] 1.06 | locus YHR087W, strain rtc3, stronger effect = lower value 0.954 | locus YJL187C, strain SWE1, stronger effect = lower value 0.99 | locus YJR043C, strain POL32, stronger effect = lower value 1.04 | locus YJR075W, strain HOC1, stronger effect = lower value 0.993 | locus YLR039C, strain RIC1, stronger effect = lower value 0.999 | locus YLR058C, strain SHM2 (second series), stronger effect = lower value 0.991 | locus YLR085C, strain ARP6, stronger effect = lower value 1.03 | locus YLR262C, strain YPT6, stronger effect = lower value 0.988 | locus YML094W, strain GIM5, stronger effect = lower value 0.983 | locus YMR219W, strain ESC1, stronger effect = lower value 0.999 | locus YMR263W, strain SAP30, stronger effect = lower value 1.02 | locus YNL153C, strain GIM3, stronger effect = lower value 1.02 | locus YNL298W, strain CLA4 (second series), stronger effect = lower value 1 | locus YNL322C, strain KRE1, stronger effect = lower value 1.01 | locus YNR030W, strain Alg12, stronger effect = lower value 0.994 | locus YPL055C, strain LGE1, stronger effect = lower value 0.973 | locus YPL241C, strain CIN2, stronger effect = lower value 0.991 | locus YPR135W, strain CTF4, stronger effect = lower value 1.05
